Unmarked numbers belong to inactive results.

The nature of this assay: E. coli acrAB mutant growth effects, primary screen, E. coli filamentation inducers, strain DRC39, OD650, 48 h (AID 1179).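 Further: screen aims at cell division blockers that make cells filament.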 The note with it: E. coli DRC39 delta-acrAB growth, higher = more signal, called active from +8 up or from −8 down.
In the case of `N#Cc1ccc(NN2C(C(O)c3ccccc3)C=CC3C(=O)N(c4ccccc4)C(=O)C32)cc1` (centres undefined), the z-score is 0.0355.

Turning to `O=C(NCc1ccccc1)[C@]1(Cc2ccccc2)N=C(c2ccc(OCCCO)cc2)O[C@@H]1c1ccccc1`, the z-score was -0.642.

On to `CC(C)CCC[C@@H](C)[C@H]1CC[C@@]2(C)C3=C(CC[C@]12C)[C@@]1(C)CC[C@H](OC(=O)C(C)(C)C)C(C)(C)C1CC3` (some centres undefined), for which the z-score was -0.805.

On to `NC(=O)NCC#Cc1ccc2c(c1)[C@]1(C(=O)N2)[C@H](c2ccc(OCCO)cc2)N2[C@H](c3ccccc3)[C@H](c3ccccc3)OC(=O)[C@H]2[C@@H]1C(=O)N1CCCCCCC1`, for which the z-score is -1.96.

On to `[N-]=[N+]=Nc1ccccc1[C@H]1OC(c2ccc(OCCCO)cc2)=N[C@@]1(Cc1ccccc1)C(=O)NCc1ccccc1`, for which the z-score was 1.76.

Take `COCCOC(=O)N1C(=O)[C@@]2(c3cc(C#CCC(C(=O)OC)C(=O)OC)ccc31)[C@H](C(=O)N1CCCCCCC1)[C@H]1C(=O)O[C@H](c3ccccc3)[C@H](c3ccccc3)N1[C@@H]2c1ccc(O)cc1`: the z-score is -0.86.

`C=CC[C@]1(C(=O)NCC(O)CO)N=C(c2ccc(OCCCO)cc2)O[C@H]1c1ccccc1N=[N+]=[N-]` (some centres undefined): the z-score was -0.579.

With `O=C(Nc1cc(Br)ccc1C(=O)NCc1cccc(O)c1)c1ccccc1`, the z-score was 1.06.

Take `CC1CC/C=C\[C@H]2OC34C=CCN(c5ccc(Cl)cc5)C(=O)[C@H]3N(C(CO)C(C)C)C(=O)[C@]4(C)C2C(=O)O1` (some centres undefined): the z-score is 0.129.

These data come from PubChem BioAssay.
